Compound activity from PubChem.
Only some compounds are listed: those with a hit (about 21% of all), similar ones and a draw of the others.
Shiga inhibitor = A qHTS for Small Molecule Inhibitors of Shiga Toxin; AID 2315, 2010; inhibition, % at 38.7 µM; Vero cells, Shiga toxin protein synthesis inhibition reporter; 9.2% of 290,000 active; in the data active = inhibition mostly above about 28%, no sharp cut-off; inactive = mostly below about 43%; note: 0% is about no effect
HCV inh = qHTS Assay for Inhibitors of Hepatitis C Virus (HCV) | Huh7.5.1 HCVcc-Cre infection, luciferase reporter, 44 h | Potency, µM (titrated, usually from 41.8 µM), for the others: top-dose activity change, negative = inhibition, hits mostly inhibitors | 3.4% of 340,000 active | AID 651820, 2012; note: potency is the fitted concentration of half-maximal effect; % is set by controls: 0 for no effect and ±100 for the full control effect
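Infectious HCV cell culture screen: compound-treated cells (1,000/well, pre-plated 4 h) are infected with HCVcc-Cre at roughly 0.5 moi and grown 44 h. Infection is quantified by luciferase signal after 15 min substrate incubation at room temperature.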
Pf growth 48h = Primary qHTS for delayed death inhibitors of the malarial parasite plastid, 48 hour incubation | P. falciparum luciferase growth in erythrocytes, 48 h | Potency, µM (titrated, usually from 28.7 µM), inactives show top-dose activity change, negative = inhibition, most hits filed as inhibitors | 5.9% of 310,000 active; note: potency is the fitted concentration of half-maximal effect; % is set by controls: 0 for no effect and ±100 for the full control effect
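Luciferase-expressing parasites in RBCs, 2% Hct / 0.1% parasitemia final; RPMI 1640 + 0.5% Albumax; 37 C, 5% CO2, one generation; luminescence read-out, lower signal = inhibition.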
Pf growth 96h = Primary qHTS for delayed death inhibitors of the malarial parasite plastid, 96 hour incubation; P. falciparum luciferase reporter growth, 96 h; Potency, µM (highest dose often 28.7 µM), without a hit: at the top dose activity change, negative = inhibition, actives largely listed as inhibitors; AID 504834, 2011; 6.9% of 320,000 active; note: potency is the fitted concentration of half-maximal effect; % is set by controls: 0 for no effect and ±100 for the full control effect
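Luminescence readout: decreased luciferase signal marks inhibited growth of reporter-expressing P. falciparum in infected red cells (2% hematocrit, 0.05% parasitemia final), exposed to compound two generations (96 h, 37 C, 5% CO2).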
AMA1 RON2 block = qHTS for Inhibitors of AMA1-RON; Towards Development of Antimalarial Drug Lead: Primary Screen; Plasmodium falciparum AMA1 (3D7) - RON2 peptide interaction; AID 720542, 2013; Potency, µM (highest dose often 58.2 µM), for inactives: at the top dose activity change, negative = inhibition, actives largely listed as inhibitors; 0.2% of 360,000 active; AlphaScreen AMA1-biotinylated RON2 peptide binding;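 note: potency is the fitted concentration of half-maximal effect; 0% = vehicle wells and -100% = peptide control; nearly all actives have a fitted effect of over 45% in size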
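AMA1 (3D7) with his tag at 25 nM final met compounds first, then biotinylated RON2 peptide at 25 nM; detection used donor plus acceptor beads, 10 µg/mL apiece, read by AlphaScreen after 30 min at room temperature.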
CHX counter = Cycloheximide Counterscreen for Small Molecule Inhibitors of Shiga Toxin; cell reporter, cycloheximide protein synthesis inhibition counterscreen; 12% of 300,000 active; max response, %; AID 2314, 2010; in the data active = max response mostly above about 13%, no sharp cut-off; inactive = mostly below about 14%; note: read at 38.3 µM for the half of the compounds with a filed dose; 0% is about no effect
* marks the source's active call; other numbers are inactive results; ? = inconclusive; · = no result shown; [ ] = another dose, or the depositor's remark. Unless noted, calls come from the whole dose curve; as a rule, active = well fitted curve in the direction sought with a large enough effect; inconclusive = small, poorly fitted or top-dose-only effect, or another doubt; inactive = no such curve, though single readings can be large; an effect the other way counts as inactive or inconclusive.

SMILES	Shiga inhibitor	HCV inh	Pf growth 48h	Pf growth 96h	AMA1 RON2 block	CHX counter
Cc1sc(NC(=O)c2cccs2)c(C(N)=O)c1C	62.5	?	123.8%	17.1%	-1.1%	40.4*
C=CCN1C(=O)C(=O)N(CC(=O)NCC(=O)Nc2ccc(F)c(F)c2F)C1=O	·	6.0%	·	·	3.0%	·
COc1ccc(C)cc1CN(C)c1ccc(S(=O)(=O)N2CCN(C)CC2)cn1	·	?	10.4µM*	?	?	·
O=C(CNc1ccc(Br)cc1)c1ccc(O)cc1	92.8*	14.9%	70.0%	6.0%	-12.6%	38.7*
COc1ccc2[nH]c3ccccc3c2c1	58.3	?	8.9%	·	-4.6%	32.4*
Cc1ccc(C(O)CN2C3=NCCCN3c3ccccc32)cc1 (stereo not drawn)	-44.1	?	?	4.15µM*	2.6%	-2.8
O=C(CSc1ncnc2sc3c(c12)CCCC3)c1ccco1	156.3*	?	39.3%	-10.9%	-1.4%	68.3*
Cc1c(C(=O)OCc2ccc(F)cc2)sc2nc3n(c(=O)c12)CCC3	·	10.5%	9.2%	10.1%	-3.4%	·
O=C(Nc1nnc(S(=O)(=O)N2CCCCCC2)s1)c1ccccc1F	17.5	15.3%	11.4%	21.4%	-4.4%	11.3*
Cc1ccc(C)c(C(=O)COC(=O)c2cccc(N3C(=O)c4c(C)nc5ccccc5c4C3=O)c2)c1	94.0*	0.7%	16.3%	40.8%	-18.3%	45.6*
CCOC(=O)c1ccc(NC(=O)/C=C/c2cccs2)cc1	109.0*	?	?	?	7.6%	46.3*
COc1ccc([N+](=O)[O-])cc1N(CC(=O)O)S(C)(=O)=O	24.3	22.5%	4.7%	-15.5%	-5.2%	-0.8
COc1ccccc1NC(=S)NC1CCC(CC2CCC(NC(=S)Nc3ccccc3OC)CC2)CC1 (stereo not drawn)	-0.8	-7.9%	11.7µM*	8.28µM*	0.0%	13.4
O=[N+]([O-])c1cccc(S(=O)(=O)NCC2CC3CCC2C3)c1 (stereo not drawn)	-4.3	10.1%	-18.9%	?	1.7%	-1.3
Cc1c(C(=O)NCc2ccco2)oc2ccccc12	38.1	9.3%	20.5%	-29.3%	-17.4%	9.2
O=C(CN1CCOCC1)Nc1cccc(Br)c1	-12.4	4.7%	-20.4%	16.3%	7.2%	-1.1
N#Cc1csc(CCNC(=O)c2ccccc2)n1	·	·	·	·	-3.8%	·
Nc1ccc(C(=O)OCC(=O)N2c3ccccc3Sc3ccccc32)cc1[N+](=O)[O-]	-9.1	?	1.3%	?	-5.2%	-4.9
CCc1nc2ccccc2c(=O)n1/N=C/c1ccc(Cl)cc1	·	-5.7%	·	·	2.1%	·
Cn1ccnc1SCC(=O)c1ccc(Cl)cc1	118.0*	14.0%	227.2%	30.1%	-7.4%	37.4*
COc1cccc(-c2noc(CCC(=O)NC3CCCCC3)n2)c1	-3.5	-12.7%	-4.6%	·	-1.9%	-1.4
Cc1ccc2c(COC(=O)c3cnc(C)cn3)cc(=O)oc2c1	2.8	·	25.5%	17.3%	·	-1.0
N=C(N)SCCN=C(N)N	-8.4	·	·	·	·	-0.1
CN(C)CCCN(C(=O)c1ccc(C(=O)c2ccccc2)cc1)c1nc2cc3c(cc2s1)OCCO3	18.7	-10.5%	?	?	9.4%	-3.0
C/C(=N\NC(=O)CSc1ncccn1)c1ccc2c(c1)OCCO2	42.4	12.7%	27.0%	?	16.5%	10.4
Cc1ccccc1CN1C(=O)/C(=C\c2ccc(C(=O)NCCN3CCOCC3)cc2)Sc2ccccc21	-3.6	?	?	?	-14.7%	8.5
O=[N+]([O-])c1ccc(/C=N/N=C/c2ccc([N+](=O)[O-])o2)o1	6.1	4.47µM*	4.15µM*	-4.7%	-19.3%	10.4
